This is an account of results in PubChem BioAssay (NCI).

Compounds without any hit were thinned out: in the full panel of roughly 83,000, 20% have a hit.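 For each line, cells grew in 96-well plates with the test compound present at a single concentration for 48 hours.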 A number with no mark means an inactive call. Calls of active or inactive are those of the source. How the source made its calls: active means growth percent below 10; inactive means the rest.

In one test the test system is OVCAR-3 ovarian. As to the kind of experiment: NCI-60 one-dose screen, 48 h (100 = growth as untreated, 0 = no growth, -100 = all killed). Conditions: 10 µM unless noted.
Consider `Cc1ccc(S(=O)(=O)N2CCN(C(=O)CSc3nc4ccc(C)cc4[nH]3)CC2)cc1`, for which the growth was 111%.

Turning to `CCOc1cc(/C=C/C(=O)C(C(=O)/C=C/c2ccc(OC(=O)CNc3nc4ccccc4[nH]3)c(OCC)c2)C(=O)CNc2nc3ccccc3[nH]2)ccc1OC(=O)CNc1nc2ccccc2[nH]1`, the growth is -2.21% (active).

`COc1ccc(CC(=O)Nc2nn3c(-c4cc(C(F)(F)F)cc(C(F)(F)F)c4)nnc3s2)cc1`: the growth was 53.5%. Still for that read-out and setting: as for `O=C(Nc1nc2ccc(OC(F)(F)F)cc2s1)c1ccc(F)cc1`, the figure is -37.8% (active). Still for that read-out and setting: as for `O=C(/C=C/c1ccc([N+](=O)[O-])cc1)c1ccc2c3c(cccc13)CC2`, the figure is 66.9%; as for `O=C(Nc1ccc(Cl)cc1)Nc1nc2ccc(OC(F)(F)F)cc2o1`, 74.3%; as for `O=C(/C=C/c1c(-c2ccccc2)[nH]c2ccccc12)S(=O)(=O)c1ccccc1`, 68.9%. For the molecule `Clc1ccc2nc(CI)c(CI)nc2c1`, the growth was 65.4%. Still for that read-out and setting: as for `FC(F)(F)c1cc(-c2nnc3n2N=C(N2CCCC2)CS3)cc(C(F)(F)F)c1`, the figure is 53.6%; as for `Clc1ccc(C2c3ccccc3-c3nccn32)c(Cl)c1` (centres undefined), 55%; as for `COC(=O)c1c(NC(=O)CSc2nnnn2-c2ccc(OC)cc2)sc(C)c1C`, 99.2%. Same read-out and setting: as for `O=[N+]([O-])c1ccc(NS(=O)(=O)c2ccc(Cl)c(Cl)c2)cc1`, the figure is 78.3%.

In the case of `O=C(O)C1CCN(S(=O)(=O)c2ccc(-c3ccccc3)cc2)CC1`, the growth is 112%. With `O=C1/C=C/[C@@H](O)[C@@H]2C[C@@H](O)C[C@H]2/C=C/CCC[C@H](CO)O1`, the growth is -2.9% (active). Same read-out and setting: the value for `COc1ccc(N2CCN(CC(=O)N3CCN(c4nnc(-c5ccccc5)c(-c5ccccc5)n4)CC3)CC2)cc1` was 49.5%; that for `O=C1/C(=C/c2ccc(F)cc2)Cc2ccccc21` was 110%; that for `CCN(CC)CCOCC[C@H]1CC[C@H]2[C@@H]3[C@H](C)Cc4cc(OS(N)(=O)=O)ccc4[C@H]3CC[C@]12C` was -86.5% (active).

For the molecule `COc1cc(-c2n[nH]nc2-c2ccccn2)cc(OC)c1OC`, the growth was 102%.

As to `Cc1cc(C)c2c(N)c3cccc(C)c3nc2n1`, the growth is -35.7% (active). For `Cc1c2oc3c(C)ccc(C(=O)OC(C)C4NC(=O)C(C(C)C)N(C)C(=O)CN(C)C(=O)C5CCCN5C(=O)C(C(C)C)NC4=O)c3nc-2c(C(=O)OC(C)C2NC(=O)C(C(C)C)N(C)C(=O)CN(C)C(=O)C3CCCN3C(=O)C(C(C)C)NC2=O)c(N)c1=O` (centres undefined), the growth is 5.3% (active). `N[C@H](CS)C(=O)O`: the growth was 122%. The same measure, in the same setting: the value for `CCCCCCCCCCN1CCC(N2CCCCC2)CC1` was 20.1%; that for `CCCCc1ccc(C(N)=O)nc1` was 107%; that for `O=C(CN1CCN(c2ccc(Cl)cc2)CC1)N1CCN(c2nnc(-c3ccc(Cl)cc3)c(-c3ccc(Cl)cc3)n2)CC1` was 78.4%.

Take `COc1ccc2c(=O)c(OC)c(-c3cc(OC)c(OC)c(OC)c3)oc2c1`: the growth was 98.6%. In the case of `O=Nc1c2cccnc2n2nnc3ccc(Cl)cc3c12`, the growth is -29.5% (active). Same read-out and setting: the value for `CC(=O)/C(=C/c1ccc(Cl)cc1)C(=O)c1ccccc1` was 91.3%; that for `C[C@H]1C(=O)N2c3ccccc3[C@@]3(O)C[C@@H](n4cnc5ccccc5c4=O)C(=O)N1[C@@H]23` was 115%. Take `O=C(CN1CCN(c2ccc(Cl)cc2)CC1)N1CCN(c2nnc(-c3ccccc3)c(-c3ccccc3)n2)CC1`: the growth is 40.9%. `CCCCCCCCCCCCC1CCCC(C)C1` (centres undefined): the growth was 108%. Still for that read-out and setting: the value for `[N-]=[N+]=NCc1cccc(/C(O)=C/C(=O)C(=O)O)c1` was 126%; that for `COc1cccc(N2CCN(CC(=O)N3CCN(c4nnc(-c5ccc(Cl)cc5)c(-c5ccc(Cl)cc5)n4)CC3)CC2)c1` was 68.1%; that for `COc1ccc(C(=O)/C=C/c2ccc(C)cc2)cc1OC` was 4.42% (active). Still for that read-out and setting: the value for `CCOC(=O)c1cnc2c(C)cc(C)cc2c1NCCCN(C)C` was 34.5%. Still for that read-out and setting: the value for `CN(C)CCCNc1nn2c(=O)c3ccccc3nc2c2ccccc12` was 57.7%; that for `COc1cc(C(=O)c2cc3c(cc2C)OCO3)cc(OC)c1OC` was 5.31% (active); that for `Cc1cc(C(=O)Nc2ccc3cc(CN4CCOCC4)ccc3n2)c(C)n1-c1ccccc1` was 26.7%. Regarding `Cc1sc2nc3c4ccccc4c(NCCCN(C)C)nn3c(=O)c2c1C`, the growth is 59.2%. On the same count and under the same terms, as for `CCN(CC)c1ccc(C(=C2C=CC(=[N+](CC)Cc3cccc(S(=O)(=O)O)c3)C=C2)c2ccc(N(CC)Cc3cccc(S(=O)(=O)O)c3)cc2)cc1`, the figure is 14.2%. Still for that read-out and setting: as for `COc1ccc(N2CCN(CC(=O)N3CCN(c4nnc(-c5ccc(Cl)cc5)c(-c5ccc(Cl)cc5)n4)CC3)CC2)cc1`, the figure is 52%.

Another test relates to HS 578T breast. The test is described as above. Conditions: 10 µM unless noted.
For the molecule `Cc1ccc(S(=O)(=O)N2CCN(C(=O)CSc3nc4ccc(C)cc4[nH]3)CC2)cc1`, the growth was 126%. Same read-out and setting: the value for `CCOc1cc(/C=C/C(=O)C(C(=O)/C=C/c2ccc(OC(=O)CNc3nc4ccccc4[nH]3)c(OCC)c2)C(=O)CNc2nc3ccccc3[nH]2)ccc1OC(=O)CNc1nc2ccccc2[nH]1` was -4.12% (active). The same measure, in the same setting: as for `COc1ccc(CC(=O)Nc2nn3c(-c4cc(C(F)(F)F)cc(C(F)(F)F)c4)nnc3s2)cc1`, the figure is 75.6%; as for `O=C(Nc1nc2ccc(OC(F)(F)F)cc2s1)c1ccc(F)cc1`, 38.6%; as for `O=C(/C=C/c1ccc([N+](=O)[O-])cc1)c1ccc2c3c(cccc13)CC2`, -4.95% (active). Still for that read-out and setting: as for `O=C(Nc1ccc(Cl)cc1)Nc1nc2ccc(OC(F)(F)F)cc2o1`, the figure is 143%; as for `O=C(/C=C/c1c(-c2ccccc2)[nH]c2ccccc12)S(=O)(=O)c1ccccc1`, 90.1%.

As for `Clc1ccc2nc(CI)c(CI)nc2c1`, the growth was 158%. In the case of `FC(F)(F)c1cc(-c2nnc3n2N=C(N2CCCC2)CS3)cc(C(F)(F)F)c1`, the growth was 46.8%. Same read-out and setting: as for `Clc1ccc(C2c3ccccc3-c3nccn32)c(Cl)c1` (centres undefined), the figure is 73.7%. The same measure, in the same setting: the value for `COC(=O)c1c(NC(=O)CSc2nnnn2-c2ccc(OC)cc2)sc(C)c1C` was 31.7%; that for `O=[N+]([O-])c1ccc(NS(=O)(=O)c2ccc(Cl)c(Cl)c2)cc1` was 93.7%. As to `O=C(O)C1CCN(S(=O)(=O)c2ccc(-c3ccccc3)cc2)CC1`, the growth is 113%. Same read-out and setting: the value for `O=C1/C=C/[C@@H](O)[C@@H]2C[C@@H](O)C[C@H]2/C=C/CCC[C@H](CO)O1` was 35.5%; that for `COc1ccc(N2CCN(CC(=O)N3CCN(c4nnc(-c5ccccc5)c(-c5ccccc5)n4)CC3)CC2)cc1` was 54.7%. In the case of `O=C1/C(=C/c2ccc(F)cc2)Cc2ccccc21`, the growth was 109%. The same measure, in the same setting: the value for `CCN(CC)CCOCC[C@H]1CC[C@H]2[C@@H]3[C@H](C)Cc4cc(OS(N)(=O)=O)ccc4[C@H]3CC[C@]12C` was -44.6% (active). Still for that read-out and setting: the value for `COc1cc(-c2n[nH]nc2-c2ccccn2)cc(OC)c1OC` was 98%.

As for `Cc1cc(C)c2c(N)c3cccc(C)c3nc2n1`, the growth was 73.2%. Still for that read-out and setting: the value for `Cc1c2oc3c(C)ccc(C(=O)OC(C)C4NC(=O)C(C(C)C)N(C)C(=O)CN(C)C(=O)C5CCCN5C(=O)C(C(C)C)NC4=O)c3nc-2c(C(=O)OC(C)C2NC(=O)C(C(C)C)N(C)C(=O)CN(C)C(=O)C3CCCN3C(=O)C(C(C)C)NC2=O)c(N)c1=O` (centres undefined) was -2.72% (active); that for `N[C@H](CS)C(=O)O` was 115%; that for `CCCCCCCCCCN1CCC(N2CCCCC2)CC1` was -5.23% (active). Still for that read-out and setting: as for `CCCCc1ccc(C(N)=O)nc1`, the figure is -48.3% (active). On the same count and under the same terms, as for `O=C(CN1CCN(c2ccc(Cl)cc2)CC1)N1CCN(c2nnc(-c3ccc(Cl)cc3)c(-c3ccc(Cl)cc3)n2)CC1`, the figure is 71.7%; as for `COc1ccc2c(=O)c(OC)c(-c3cc(OC)c(OC)c(OC)c3)oc2c1`, 91.9%; as for `O=Nc1c2cccnc2n2nnc3ccc(Cl)cc3c12`, 70%. On to `C[C@H]1C(=O)N2c3ccccc3[C@@]3(O)C[C@@H](n4cnc5ccccc5c4=O)C(=O)N1[C@@H]23`, for which the growth is 32.9%. Consider `O=C(CN1CCN(c2ccc(Cl)cc2)CC1)N1CCN(c2nnc(-c3ccccc3)c(-c3ccccc3)n2)CC1`, for which the growth was 62.6%. Take `CCCCCCCCCCCCC1CCCC(C)C1` (centres undefined): the growth was 93.3%. With `[N-]=[N+]=NCc1cccc(/C(O)=C/C(=O)C(=O)O)c1`, the growth was 82.6%. Take `COc1cccc(N2CCN(CC(=O)N3CCN(c4nnc(-c5ccc(Cl)cc5)c(-c5ccc(Cl)cc5)n4)CC3)CC2)c1`: the growth is 58.4%.

For `COc1ccc(C(=O)/C=C/c2ccc(C)cc2)cc1OC`, the growth is 107%.

`CCOC(=O)c1cnc2c(C)cc(C)cc2c1NCCCN(C)C`: the growth is 65.7%. Still for that read-out and setting: the value for `CN(C)CCCNc1nn2c(=O)c3ccccc3nc2c2ccccc12` was 61.6%; that for `COc1cc(C(=O)c2cc3c(cc2C)OCO3)cc(OC)c1OC` was 44.3%. As to `Cc1cc(C(=O)Nc2ccc3cc(CN4CCOCC4)ccc3n2)c(C)n1-c1ccccc1`, the growth was 82.3%.

`Cc1sc2nc3c4ccccc4c(NCCCN(C)C)nn3c(=O)c2c1C`: the growth was 71.6%.

For `CCN(CC)c1ccc(C(=C2C=CC(=[N+](CC)Cc3cccc(S(=O)(=O)O)c3)C=C2)c2ccc(N(CC)Cc3cccc(S(=O)(=O)O)c3)cc2)cc1`, the growth was 71.9%. Consider `COc1ccc(N2CCN(CC(=O)N3CCN(c4nnc(-c5ccc(Cl)cc5)c(-c5ccc(Cl)cc5)n4)CC3)CC2)cc1`, for which the growth is 52.9%.
